We go through 26 compounds from PubChem BioAssay (EPA / NIEHS).

SMILES strings stand for the structures. Several values for one entry are separate records, joined by “and”; a condition that tells them apart may be missing. Identical values can stand only once. Records with an inconclusive call do not appear. The source holds several records for some structures; these can differ, active in one and inactive in another. Activity calls are given as the source filed them. Rule for the calls, unless noted: active = hit-call score of the fitted dose curve at least 0.9, where 1 is the maximum; inconclusive = response in the unintended direction; inactive = score below 0.9.

Assay [1] concerns the target Retinoic acid receptor RXR-alpha (Homo sapiens) (UniProt P19793). As to the kind of experiment: OT_NURR1_NURR1RXRa_0480: Odyssey Thera (OT) 8-hour HEK293T Protein Complementation Assay for Nurr1/retinoid X receptor (RXR) (AID 2283385). The method in brief: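 Compounds are applied to HEK293T cells carrying Nurr1 and RXRα linked to reporter fragments. After 8 h, fluorescence intensity reports heterodimer formation, with DMSO as baseline.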

For assay [2] the target is unchanged. As to the kind of experiment: OT_NURR1_NURR1RXRa_1440: Odyssey Thera (OT) 24-hour HEK293T Protein Complementation Assay for Nurr1/retinoid X receptor (RXR) (AID 2283386). Summed up:
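Measured as fluorescence from a reconstituted split reporter, this 24 h HEK293T complementation assay scores compound-induced gain of Nurr1/RXRα association relative to DMSO.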

Assay [3] deals with Peroxisome proliferator-activated receptor gamma (Homo sapiens) (UniProt P37231). As to the kind of experiment: OT_PPARg_PPARgSRC1_0480: Odyssey Thera (OT) 8-hour Protein-Complementation Assay for Peroxisome Proliferator-activated Receptor Gamma / SRC-1 Co-activator (AID 2283387).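 Note: nuclear to cytoplasmic split Venus YFP fluorescence ratio reporting PPARg SRC-1 interaction.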 Summed up: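 Read-out: 488 nm N/C fluorescence ratio from complemented Venus YFP fragments, ≥350 cells per image, gain-of-signal fitted against DMSO baseline. Fusions of PPARg/SRC-1 with IFP1/IFP2 expressed transiently in HEK293T; compounds applied 8 h.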
Peroxisome proliferator-activated receptor gamma (Homo sapiens), sequence (P37231 whole entry, looked up, the tested form may be a part): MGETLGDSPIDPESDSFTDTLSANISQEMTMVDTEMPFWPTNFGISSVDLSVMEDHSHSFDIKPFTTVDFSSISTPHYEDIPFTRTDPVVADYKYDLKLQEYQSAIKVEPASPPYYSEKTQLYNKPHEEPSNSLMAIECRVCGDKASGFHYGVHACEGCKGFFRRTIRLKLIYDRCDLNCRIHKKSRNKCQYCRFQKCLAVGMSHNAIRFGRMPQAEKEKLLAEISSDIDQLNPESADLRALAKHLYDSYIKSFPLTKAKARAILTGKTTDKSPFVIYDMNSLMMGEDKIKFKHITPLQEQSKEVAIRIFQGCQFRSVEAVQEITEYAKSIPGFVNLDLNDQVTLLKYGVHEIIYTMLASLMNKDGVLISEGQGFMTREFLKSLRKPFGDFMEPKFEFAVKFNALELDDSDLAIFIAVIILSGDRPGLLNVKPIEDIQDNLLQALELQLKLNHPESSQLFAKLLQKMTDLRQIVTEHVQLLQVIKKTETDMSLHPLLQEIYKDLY

The target is the same in assay [4]. Put plainly: OT_PPARg_PPARgSRC1_1440: Odyssey Thera (OT) 24-hour Protein-Complementation Assay for Peroxisome Proliferator-activated Receptor Gamma/ SRC-1 Co-activator (AID 2283388).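 Note: nuclear to cytoplasmic ratio of reconstituted Venus YFP fluorescence in fixed imaged cells.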 The method in brief:
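Protein-fragment complementation between PPARg and coactivator SRC-1 was measured by fluorescence imaging in transiently transfected HEK293T cells after 24 h treatment. Signal was quantified as N/C ratio in the 488 nm channel, with DMSO as negative control.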

The nature of assay [5]: CEETOX_H295R_OHPREG: CeeTox H295R High-throughput Steroidogenesis Assay for OH-Pregnenolone (OHPREG) (AID 2283434; active = hit-call score of the fitted dose curve at least 0.9, where 1 is the maximum; inactive = score below 0.9). Conditions: actives raise or lower the signal. Summed up: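 Hormone levels in spent medium were measured by tandem mass spectrometry following liquid-liquid extraction. Cells (H295R) had been forskolin-stimulated (10 uM, 48 h) before a 48 h chemical exposure at 0.1% DMSO, with activity fitted in both directions against DMSO.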

Assay [6] can be described thus: CEETOX_H295R_ESTRADIOL: CeeTox H295R High-throughput Steroidogenesis Assay for Estradiol (AID 2283440; active = hit-call score of the fitted dose curve at least 0.9, where 1 is the maximum; inactive = score below 0.9;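 note: estradiol secreted into medium quantified by LC-MS/MS after dansyl derivatisation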). Conditions: actives raise or lower the signal. The method in brief:
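Estradiol secreted into the medium was measured by tandem mass spectrometry after liquid-liquid extraction and dansylation. Human H295R cells had been forskolin-primed (10 uM, 48 h) before a 48 h chemical exposure with 0.1% DMSO.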

Read-out in assay [7]: Tumor necrosis factor receptor superfamily member 6 (Homo sapiens) (UniProt P25445)
Put plainly: LTEA_HepaRG_FAS: Life Technologies and Expression Analysis (LTEA) Assay for Fas cell surface death receptor (FAS) using HepaRG (AID 2283447; active = hit-call score of the fitted dose curve at least 0.9, where 1 is the maximum; inactive = score below 0.9). The following applies: mRNA level, 48 h; actives raise or lower the signal. The method in brief:
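FAS transcript level was measured by TaqMan qRT-PCR against three housekeeping genes after 48 h chemical exposure. Cells were HepaRG, 0.5% DMSO vehicle, with a top concentration of 100 uM and half-log dilutions over eight points, in duplicate.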

The nature of assay [8]: CEETOX_H295R_11DCORT: CeeTox H295R High-throughput Steroidogenesis Assay for 11-Deoxycortisol (11DCORT) (AID 2283432; active = hit-call score of the fitted dose curve at least 0.9, where 1 is the maximum; inactive = score below 0.9;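 for AC50: human adrenal H295R cells prestimulated with 10 µM forskolin for 48 h; 11-deoxycortisol secreted into the medium measured by LC-MS/MS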). Conditions: actives raise or lower the signal. The method in brief:
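H295R cells; 10 uM forskolin prestim 48 h; compound in 0.1% DMSO 48 h; media extracted with MTBE; 11-deoxycortisol by LC-MS/MS, 7-point standard curve; gain/loss vs DMSO baseline; viability by MTT in same wells.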

Assay [9] is described as follows: CEETOX_H295R_ANDR: CeeTox H295R High-throughput Steroidogenesis Assay for Androstenedione (ANDR) (AID 2283436; active = hit-call score of the fitted dose curve at least 0.9, where 1 is the maximum; inactive = score below 0.9;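 note: human H295R adrenal cells exposed for 48 h with androstenedione measured in medium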). The following applies: actives raise or lower the signal. Summed up: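 Read-out is androstenedione secreted into medium, measured by tandem mass spectrometry after liquid-liquid extraction. Cells were H295R, dosed for 48 h per modified OECD 456; activity fitted in both directions relative to DMSO.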

Assay [10] in a line: CEETOX_H295R_CORTIC: CeeTox H295R High-throughput Steroidogenesis Assay for Corticosterone (CORTIC) (AID 2283437; active = hit-call score of the fitted dose curve at least 0.9, where 1 is the maximum; inactive = score below 0.9;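 note: corticosterone secreted into medium quantified by mass spectrometry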). Conditions: actives raise or lower the signal. Summed up:
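Corticosterone secreted into medium is measured by reverse-phase HPLC with tandem MS following liquid-liquid extraction. Cells are forskolin-stimulated (10 uM, 48 h) before 48 h test exposure; activity fitted in both directions against DMSO.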

Retinoic acid receptor RXR-alpha (Homo sapiens), sequence (P19793 whole entry, looked up, the tested form may be a part): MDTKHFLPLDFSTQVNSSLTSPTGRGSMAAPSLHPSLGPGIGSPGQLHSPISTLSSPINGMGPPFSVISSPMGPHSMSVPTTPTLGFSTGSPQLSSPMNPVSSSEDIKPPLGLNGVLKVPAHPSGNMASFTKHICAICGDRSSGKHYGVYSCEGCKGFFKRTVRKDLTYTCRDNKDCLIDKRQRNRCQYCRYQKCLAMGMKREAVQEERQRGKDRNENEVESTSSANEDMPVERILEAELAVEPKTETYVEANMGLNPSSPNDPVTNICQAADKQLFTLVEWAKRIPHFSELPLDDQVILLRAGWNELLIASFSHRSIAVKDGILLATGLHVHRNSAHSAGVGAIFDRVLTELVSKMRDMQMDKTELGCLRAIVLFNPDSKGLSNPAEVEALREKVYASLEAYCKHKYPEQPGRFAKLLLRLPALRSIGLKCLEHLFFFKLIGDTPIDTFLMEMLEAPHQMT

`OCC(O)CO`: the call in assay [1], in assay [2], in assay [3] and in assay [4] was inactive.

As usually defined, the AC50 is the concentration at which the activity in the assay is half-maximal. `C[C@]12CCC(=O)C=C1CC[C@@H]1[C@@H]2CC[C@]2(C)C(=O)CC[C@@H]12`: the compound was classed as inactive in assay [1], in assay [2], in assay [3], in assay [4], in assay [6] and in [7]. Besides, the half-maximal activity concentration (AC50) in assay [5] was 8.12 µM (active).

`O=S(=O)(O)C(F)(F)C(F)(F)C(F)(F)C(F)(F)C(F)(F)C(F)(F)F`: the outcome in assay [1], in assay [2], in assay [3], in assay [4] and in [7] was inactive.

In the case of `CC1=C2C[C@H]3[C@@H](CC=C4C[C@@H](O)CC[C@@]43C)[C@@H]2CC[C@]12O[C@@H]1C[C@H](C)CN[C@H]1[C@H]2C`, the compound was called inactive in assay [1], in assay [2], in assay [3], in assay [4], in [8] and in assay [9]. Besides, the outcome in assay [10] and in [7] was inactive.

For `CCC(C)(c1ccc(O)cc1)c1ccc(O)cc1`, the AC50 in assay [1] was 30.8 µM (active) and 67 µM (active) and 68.3 µM (active); in assay [2] it was 92.5 µM (active) and 87.7 µM (active). Besides, the outcome in [1], in assay [2], in assay [3], in assay [4] and in assay [7] was inactive.

As to `ClC1=C(Cl)[C@]2(Cl)[C@@H]3[C@@H](Cl)[C@H]4O[C@H]4[C@@H]3C1(Cl)C2(Cl)Cl`, the AC50 was 79.6 µM (active) in [1] and 86 µM (active) in assay [2]. The outcome in assay [1], in assay [2], in assay [3], in [4] and in assay [7] was inactive.

`Nc1ccc(-c2ccc(N)cc2)cc1`: the compound was called inactive in assay [1], in assay [2], in [3], in assay [4], in assay [6] and in assay [7]. Further, the figures for the AC50 in assay [8], in assay [5] and in [10] were 79.6 µM (active), 14.3 µM (active) and 2.96 µM (active), respectively.

`Cc1cc2c3c(c1)C(c1ccccc1)=N[C@@H](NC(=O)c1ccncc1)C(=O)N3CC2`: the AC50 in assay [1] was 62 µM (active); in assay [2], 33.6 µM (active); in assay [3] it was 25 µM (active) and 20.8 µM (active); in [4] it was 37.4 µM (active); in [5] it was 25.4 µM (active). For the same compound, the outcome in assay [1], in [2], in [4], in assay [6] and in [7] was inactive.

For the compound `Cc1cc(O)ccc1Cl`, the result in assay [1], in assay [2], in [3], in assay [4], in assay [8] and in assay [5] was inactive. In addition, the compound was called inactive in assay [10], in [6] and in assay [7].

On to `CC#Cc1cc(C)nc(Nc2ccccc2)n1`, for which the compound was called inactive in [1], in [2], in assay [3], in assay [4], in assay [8] and in assay [5]. Also, the call in assay [10], in [6] and in [7] was inactive.

With `CCC(=O)O[C@H]1CC[C@H]2[C@@H]3CCC4=CC(=O)CC[C@]4(C)[C@H]3CC[C@]12C`, the concentration at half-maximal activity (AC50) was 42.7 µM (active) and 57.9 µM (active) in assay [1]; 73.3 µM (active) and 73.7 µM (active) and 78.4 µM (active) in assay [2]; 75.1 µM (active) in assay [8]; 34.1 µM (active) in assay [5]; 22.8 µM (active) in assay [9]; 0.643 µM (active) in assay [6]. For the same compound, the compound was called inactive in assay [1], in [2], in assay [3], in assay [4], in [10] and in assay [7].

In the case of `NS(=O)(=O)C(F)(F)C(F)(F)C(F)(F)C(F)(F)C(F)(F)C(F)(F)C(F)(F)C(F)(F)F`, the concentration at half-maximal activity (AC50) in assay [1] was 83.3 µM (active). In addition, the result in assay [1], in assay [2], in assay [3], in assay [4], in assay [8] and in assay [5] was inactive. The compound was called inactive in assay [9], in [10], in assay [6] and in assay [7].

As to `Cc1ccc(O)c(C)c1`, the result in [1], in [2], in [3], in assay [4], in assay [8] and in assay [5] was inactive. Moreover, the compound was classed as inactive in assay [10], in assay [6] and in assay [7].

As for `CCC(C)(CC)c1cc(NC(=O)c2c(OC)cccc2OC)on1`, the compound was called inactive in assay [1], in assay [2], in assay [3], in assay [4], in assay [5] and in [7].

Turning to `O=C(NC(=O)c1c(F)cccc1F)Nc1cc(Cl)c(OC(F)(F)C(F)F)c(Cl)c1`, the compound was called inactive in assay [1], in assay [2], in assay [3], in assay [4], in assay [8] and in assay [5]. Besides, the outcome in [9], in assay [10], in assay [6] and in [7] was inactive.

In the case of `O=C(O)C(F)(F)C(F)(F)C(F)(F)C(F)(F)C(F)(F)F`, the result in [1], in assay [2], in assay [3], in assay [4] and in [7] was inactive.

Regarding `C1CC2OC2CC1C1CO1` (stereo not given), the call in assay [1], in [2], in assay [3], in [4] and in assay [7] was inactive.

In the case of `Cc1ccccc1CO[C@@H]1C[C@@]2(C(C)C)CC[C@]1(C)O2`, the AC50 was 81.2 µM (active) in [1], 50 µM (active) in assay [5] and 50 µM (active) in [9]. In addition, the result in assay [2], in assay [3], in [4] and in [7] was inactive.

Take `c1cc2ccc3cccc4ccc(c1)c2c34`: the compound was classed as inactive in assay [1], in [2], in [3], in assay [4], in assay [10] and in assay [7]. In addition, the concentration at half-maximal activity (AC50) in [8] is 26.5 µM (active); in assay [5], 15.8 µM (active); in [9] it was 35.9 µM (active).

For the compound `ClC(Cl)=C(c1ccc(Cl)cc1)c1ccc(Cl)cc1`, the AC50 in assay [1] is 78.3 µM (active) [middle of 4 runs]; in assay [2], 79.2 µM (active) and 79.5 µM (active) and 80 µM (active). Besides, the call in assay [2], in assay [3], in assay [4] and in assay [7] was inactive.

For the compound `CN(C)CCO`, the compound was called inactive in assay [1], in assay [2], in [3], in assay [4] and in [7].

`CCCCCCCCCc1ccc(O)cc1`: the concentration at half-maximal activity (AC50) in [1] was 50 µM (active); in assay [2], 79.1 µM (active) and 85.9 µM (active). Also, the compound was called inactive in [1], in assay [3], in [4] and in assay [7].

For the compound `Oc1ccc(C(c2ccc(O)cc2)(C(F)(F)F)C(F)(F)F)cc1`, the call in [1], in [2], in [3], in [4] and in assay [7] was inactive.

As to `Clc1ccc(C(c2ccccc2Cl)C(Cl)(Cl)Cl)cc1` (stereo not given), the AC50 in [1] is 54.9 µM (active) and 58.4 µM (active) and 63.9 µM (active); in assay [2], 59.9 µM (active). For the same compound, the call in assay [2], in [3], in assay [4], in [8], in [5] and in assay [10] was inactive. The result in [6] and in [7] was inactive.

`CCCCCCOC(=O)c1ccccc1C(=O)OCCCCCC`: the compound was called inactive in assay [1], in assay [2], in [3], in [4], in [10] and in [7].

Take `C[C@]12CCC(=O)C=C1CC[C@@H]1[C@@H]2CC[C@@]2(C)[C@H]1CC[C@]2(C)O`: the result in assay [1], in [2], in assay [3], in assay [4], in [10] and in assay [7] was inactive. For the same compound, the concentration at half-maximal activity (AC50) in assay [8] is 11 µM (active); in assay [5], 5.59 µM (active).
